Experimental findings from PubChem BioAssay (NCATS) are described below.

Records with an inconclusive call do not appear. A number with no mark means an inactive call. Calls of active or inactive are those of the source. Calls follow the shape of the full dose curve.
% is scaled to controls: 0 for no effect and ±100 for the full control effect; potency is read from the fitted curve at half-maximal effect.

For the assay, the target named is Nucleoprotein (Lymphocytic choriomeningitis virus (strain Armstrong)) (UniProt P09992). As to the kind of experiment: qHTS for Inhibitors of the Functional Ribonucleoprotein Complex (vRNP) of Lymphocytic Choriomeningitis Arenaviruses (LCMV): LCMV Primary Screen - GLuc reporter signal (AID 1347086). Also: nearly all actives have a fitted effect of over 70% in size. Conditions: LCMV minigenome vRNP cell assay, Gaussia luciferase reporter; series mostly up to 57.5 µM; activity change, negative = inhibition: at the top concentration. On the technique in general: Quantitative high-throughput screening tests each substance at several concentrations.
Chain of Nucleoprotein (Lymphocytic choriomeningitis virus (strain Armstrong)) (P09992 whole entry, looked up): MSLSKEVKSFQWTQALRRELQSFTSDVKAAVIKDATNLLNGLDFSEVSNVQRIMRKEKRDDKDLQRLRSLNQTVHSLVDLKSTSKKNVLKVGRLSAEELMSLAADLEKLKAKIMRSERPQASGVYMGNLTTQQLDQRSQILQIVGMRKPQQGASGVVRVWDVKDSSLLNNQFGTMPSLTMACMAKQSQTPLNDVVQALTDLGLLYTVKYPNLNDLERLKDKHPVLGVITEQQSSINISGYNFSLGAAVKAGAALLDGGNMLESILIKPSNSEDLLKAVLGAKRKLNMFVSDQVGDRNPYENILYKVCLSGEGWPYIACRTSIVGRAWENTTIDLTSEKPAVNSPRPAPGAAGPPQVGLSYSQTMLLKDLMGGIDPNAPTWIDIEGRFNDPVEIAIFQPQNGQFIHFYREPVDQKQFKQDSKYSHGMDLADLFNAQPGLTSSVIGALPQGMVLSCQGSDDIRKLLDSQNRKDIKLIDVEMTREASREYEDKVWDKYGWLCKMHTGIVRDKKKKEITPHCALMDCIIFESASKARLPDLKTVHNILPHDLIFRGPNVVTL
With `C=C1C(=O)OC2C1C(OC(=O)C(C)=CC)CC(=C)C1C(O)C3OC3(C)C21O` (stereo not given), the “activity change, negative = inhibition” value is -30.9%. `CC/C=C\CC1=C(C)CCC1=O`: the “activity change, negative = inhibition” value was 21.3% [at 115 µM]. Regarding `COC(=O)c1cc2c([nH]c3ccccc32)c(C)n1`, the “activity change, negative = inhibition” value is 0.537%. On to `O=C1c2cc(CO)cc(O)c2C(=O)c2c(O[C@@H]3OC(CO)[C@@H](O)[C@@H](O)[C@@H]3O)cccc21` (stereo not given in full), for which the “activity change, negative = inhibition” value was -3.3%.

On to `Cc1coc2c1C(=O)C(=O)c1c-2ccc2c(C)cccc12`, for which the “activity change, negative = inhibition” value is -3.45%. On the same count and under the same terms, the value for `CCNC(=O)CCCC=CC[C@@H]1[C@H](C=CC(O)CCc2ccccc2)[C@@H](O)C[C@@H]1O` (stereo not given in full) was 10.9%; that for `CC1(C)CC(=O)c2cc(O)ccc2O1` was 11.2%.

Regarding `CC(=O)OC[C@]1(OC(C)=O)C[C@@]23CC[C@H]4[C@@](C)(CCC[C@@]4(C)C(=O)O)[C@@H]2CC[C@@H]1C3`, the “activity change, negative = inhibition” value is 7.92%. The same measure, in the same setting: the figure for `COC(=O)/C=C\C(=O)O` is -5.54% [at 115 µM]; for `CC(C)CCCC(=O)O` it is 9.4% [at 115 µM]; for `C[C@@H](O)CCC[C@H](O)/C=C/[C@H]1[C@H](O)CC(=O)[C@@H]1C/C=C\CCCC(=O)O` it is -73.7% [at 5.82 µM]. Regarding `C=C(C)C(COc1c2occc2cc2ccc(=O)oc12)OC(C)(C)C(O)COc1c2occc2cc2ccc(=O)oc12` (stereo not given), the “activity change, negative = inhibition” value was 7.58%. As to `CC/C=C\CCOC(C)OCC` (stereo not given), the “activity change, negative = inhibition” value was 12.6% [at 115 µM]. In the case of `NCCC(=O)c1ccccc1N`, the “activity change, negative = inhibition” value was 7.8%.

On to `COc1cc(=O)n(C)c2c(O)cccc12`, for which the “activity change, negative = inhibition” value was 7.43%. The same measure, in the same setting: the value for `CC(C)=CCOc1c2ccoc2c(OCC=C(C)C)c2oc(=O)ccc12` was 28.6%. For the molecule `CCNC(=O)Nc1ccc(-c2nc3c(c(N4CCOC[C@H]4C)n2)CCN(C2COC2)C3)cc1`, the Potency is 1530 nM (active). Same read-out and setting: the value for `CC(=NNC(=S)N1CCC1)c1ccccn1` was 24.3 nM (active). As to `COc1cc2c(c3oc(-c4ccccc4)cc(=O)c13)C=CC(C)(C)O2`, the “activity change, negative = inhibition” value is -23.5%. For `CC(C)(O)C1CC[C@@]2(C)C3CCC4[C@@]5(C)CCCC(C)(C)C5C(O)C[C@]4(C)[C@]3(C)CC[C@@H]12` (stereo not given in full), the “activity change, negative = inhibition” value is 14%. The same measure, in the same setting: the figure for `CC1(C)CCC[C@@]2(C)CC=C(C(=O)O)[C@@H]3C[C@]312` is -1.39%; for `CC(C)(O)Cc1ccccc1` it is 1.76% [at 115 µM]; for `CO[C@H]1C=CO[C@@]2(C)Oc3c(C)c(O)c4c(O)c(c5c(c4c3C2=O)NC2(CCN(CC(C)C)CC2)N=5)=NC(=O)C(C)=CC=C[C@H](C)[C@H](O)[C@@H](C)[C@@H](O)[C@@H](C)[C@H](OC(C)=O)[C@H]1C` it is -3.29%. Same read-out and setting: the value for `CC(=O)Oc1ccc2c(C)cc(=O)oc2c1` was 7.12%; that for `CC1CC[C@@]2(OC1)O[C@H]1CC3[C@@H]4C[C@@H](O)[C@@]5(O)C[C@@H](O)[C@H](O)C[C@]5(C)[C@H]4CC[C@]3(C)[C@H]1[C@@H]2C` (stereo not given in full) was 6.62%. On to `CCCCCOC(=O)CCC`, for which the “activity change, negative = inhibition” value is 18.2% [at 115 µM]. Same read-out and setting: the figure for `O=C1O[C@@H](c2ccc(O)cc2)Cc2cccc(O)c21` is 9.64%; for `C/C=C/c1cc(OC)c2c(c1)[C@H](C)[C@@H](c1ccc(O)c(OC)c1)O2` it is 8.21%.

For the molecule `c1ccc(-c2ccc3ccccc3n2)cc1`, the “activity change, negative = inhibition” value is 1.84%. `CCCC1CCOC(C)S1` (stereo not given): the “activity change, negative = inhibition” value is 9.94% [at 115 µM]. With `CC12CCC(=O)C=C1CCC1C2C(O)CC2(C)C(O)CCC12` (stereo not given), the “activity change, negative = inhibition” value is -2.12%.

Turning to `COc1ccc(-c2oc3ccccc3c(=O)c2O)cc1`, the “activity change, negative = inhibition” value was 12.6%. As for `CCCCCCCOC(C)=O`, the “activity change, negative = inhibition” value is 19.3% [at 115 µM].

In the case of `CC(=O)OC1c2c(ccc3ccc(=O)oc23)OC(C)(C)C1OC(=O)CC(C)C` (stereo not given), the “activity change, negative = inhibition” value is -15.1%. Regarding `CC1(C)C2=CCCC(C)(C)[C@]23CC[C@H]1C3`, the “activity change, negative = inhibition” value is 26% [at 115 µM]. On the same count and under the same terms, the figure for `CC1CC2CCCC(O)=C2C(=O)O1` (stereo not given) is 10.7%; for `O=C(c1ccccc1)N1CCCCC1` it is 4.33%. As to `CC1(C)O[C@@H]2C[C@@H]3[C@H]4C[C@@H](F)C5=CC(=O)C=C[C@]5(C)[C@@]4(F)[C@@H](O)C[C@]3(C)[C@]2(C(=O)CO)O1`, the “activity change, negative = inhibition” value was 48.7%.

As to `CC/C=C\CCCCO`, the “activity change, negative = inhibition” value is 0.376% [at 115 µM].

On to `CCCCCCCCCCCCCCCCCCOS(=O)(=O)O`, for which the “activity change, negative = inhibition” value is 2.93% [at 115 µM].
